Reference: PubChem BioAssay (Tox21)
Where “and” joins values, the source holds several entries; their conditions need not be identical. Identical values can stand only once. Some compounds were tested as several samples or in several runs, with calls that do not always agree. Calls of active or inactive are those of the source. Where a call stands in place of a potency, no number is given. Unless noted, calls follow the shape of the dose curve; as a rule, active = well fitted curve in the direction sought with a large enough effect in the repeat runs; inconclusive = weak or mixed curves; inactive = no such curve, though single readings can be large; an effect the other way counts as inactive or inconclusive.

Columns and labels:
[1] = qHTS assay to identify small molecule antagonists of the glucocorticoid receptor (GR) signaling pathway - cell viability counter screen (AID 720693); also: nearly all actives have a fitted effect of over 55% in size; also: potency is read from the fitted curve at half-maximal effect
[2] = qHTS assay for identifying genotoxic compounds that show differential cytotoxicity against isogenic chicken DT40 cell lines with known DNA damage response pathways - wild type cell line (AID 743012); also: nearly all actives have a fitted effect of over 60% in size; also: potency is read from the fitted curve at half-maximal effect
How it was run: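 Quantitative HTS on parental DT40 cells: 40 h compound treatment at 37 C/5% CO2, with viability then determined by CellTiter-Glo luminescence. Values serve as the DNA repair-proficient reference for differential cytotoxicity.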

[3] = qHTS assay for identifying genotoxic compounds that show differential cytotoxicity against isogenic chicken DT40 cell lines with known DNA damage response pathways - Rev3 mutant cell line (AID 743014); also: nearly all actives have a fitted effect of over 55% in size; also: potency is read from the fitted curve at half-maximal effect
[4] = qHTS assay for identifying genotoxic compounds that show differential cytotoxicity against isogenic chicken DT40 cell lines with known DNA damage response pathways - Rad54/Ku70 mutant cell line (AID 743015); also: nearly all actives have a fitted effect of over 60% in size; also: potency is read from the fitted curve at half-maximal effect
[5] = qHTS assay to identify small molecule antagonists of the androgen receptor (AR) signaling pathway - cell viability counter screen (AID 743033; also: nearly all actives have a fitted effect of over 45% in size; also: potency is read from the fitted curve at half-maximal effect)
[6] = qHTS assay to identify small molecule antagonists of the androgen receptor (AR) signaling pathway using the MDA cell line - cell viability counter screen (AID 743041; also: nearly all actives have a fitted effect of over 45% in size; also: potency is read from the fitted curve at half-maximal effect)
How it was run: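 Same-well cytotoxicity was assessed by CellTiter-Fluor in MDA-kb2 AR-luc cells after 16 h of compound treatment under R1881 agonism.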

[7] = qHTS assay to identify small molecule antagonists of the thyroid receptor (TR) signaling pathway - cell viability counter screen (AID 743064); also: nearly all actives have a fitted effect of over 50% in size; also: potency is read from the fitted curve at half-maximal effect
How it was run: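 Fluorescence from CellTiter-Fluor, added after 23.5 h exposure at 37 °C, reported viability of GH3.TRE-Luc cells co-treated with compound and 1 nM T3. Measured in the same wells as the luciferase TR readout.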

[8] = qHTS assay to identify small molecule antagonists of the thyroid receptor (TR) signaling pathway (AID 743065); also: nearly all actives have a fitted effect of over 55% in size; also: potency is read from the fitted curve at half-maximal effect
How it was run: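 GH3.TRE-Luc rat pituitary cells (two TREs driving luciferase) were dosed with compound, then stimulated with 1 nM T3 (final) for 23.5 h at 37 C. ONE-Glo luminescence was the read-out, with CellTiter-Fluor fluorescence as the cytotoxicity counter-screen.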

[9] = qHTS assay to identify small molecule antagonists of the estrogen receptor alpha (ER-alpha) signaling pathway - cell viability counter screen (AID 743074; calls by dose curve;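 also: HEK293 cells carrying ER-alpha-UAS-bla reporter stimulated with 17beta-estradiol; nearly all actives have a fitted effect of over 45% in size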; also: potency is read from the fitted curve at half-maximal effect)
Aromatase (Homo sapiens) = Aromatase (Homo sapiens) (UniProt P11511); experiment: qHTS assay to identify aromatase inhibitors (AID 743083); also: nearly all actives have a fitted effect of over 55% in size; also: potency is read from the fitted curve at half-maximal effect
[10] = target: Estrogen receptor (Homo sapiens) (UniProt P03372); experiment: qHTS assay to identify small molecule antagonists of the estrogen receptor alpha (ER-alpha) signaling pathway (AID 743069; active = well fitted curve in the direction sought with a large enough effect in the signal ratio in the repeat runs, not every such curve was filed as active; inconclusive = weak or mixed curves, or effect the other way; inactive = no such curve, though single readings can be large or run the other way; the % refers to the signal ratio; also: potency is read from the fitted curve at half-maximal effect)
How it was run: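 Reporter cells (ER-alpha-bla, HEK293 background) are conditioned overnight in stripped-serum medium (2% charcoal-stripped FBS). Compound and 17beta-estradiol exposure runs 18 hr at 37C, 5% CO2.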

[11] = target: Estrogen receptor (Homo sapiens) (UniProt P03372); experiment: qHTS assay to identify small molecule agonists of the estrogen receptor alpha (ER-alpha) signaling pathway (AID 743075; calls by dose curve;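 also: HEK293 GripTite cells with ER-alpha and UAS-driven beta-lactamase reporter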); conditions: HEK293 ER-alpha-UAS-bla, beta-lactamase FRET ratio, 18 h; activation: at 70.1 µM (top of the series)
[12] = target: Estrogen receptor (Homo sapiens) (UniProt P03372); experiment: qHTS assay to identify small molecule agonists of the estrogen receptor alpha (ER-alpha) signaling pathway using the BG1 cell line (AID 743079); conditions: BG1Luc4E2 cells, ERE-luciferase agonist, 22 h; also: nearly all actives have a fitted effect of over 20% in size; also: potency is read from the fitted curve at half-maximal effect
[13] = qHTS assay to identify small molecule antagonists of the estrogen receptor alpha (ER-alpha) signaling pathway using the BG1 cell line (AID 743080; calls by dose curve;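 also: BG1 cells stimulated with 17beta-estradiol alongside compound; nearly all actives have a fitted effect of over 25% in size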; also: potency is read from the fitted curve at half-maximal effect)
How it was run: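 Readout is ONE-Glo luminescence, taken 30 min at room temperature after reagent addition, preceded by a CellTiter-Fluor viability read; BG1-Luc-4E2 cells had received compound and 17beta-estradiol for 21.5 h at 37 C.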

[14] = qHTS assay to identify small molecule antagonists of the estrogen receptor alpha (ER-alpha) signaling pathway using the BG1 cell line - cell viability counter screen (AID 743081);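 also: compound given together with 17beta-estradiol as the ER stimulus; nearly all actives have a fitted effect of over 45% in size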; also: potency is read from the fitted curve at half-maximal effect
[15] = system: thyroid hormone receptor (rat, GH3 cells); experiment: qHTS assay to identify small molecule agonists of the thyroid receptor (TR) signaling pathway (AID 743066; calls by dose curve)
[16] = target: Androgen receptor (Homo sapiens) (UniProt P10275); experiment: qHTS assay to identify small molecule agonists of the androgen receptor (AR) signaling pathway using the MDA cell line (AID 743040; also: nearly all actives have a fitted effect of over 20% in size)
How it was run: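 Human breast carcinoma MDA-kb2 reporter cells (MMTV-luc, AR/GR elements) were treated for 16 h at 37C in 0% CO2 following a 5 h settling period. Signal was quantified by ONE-Glo luminescence.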

Estrogen receptor (Homo sapiens), sequence (P03372 whole entry, looked up): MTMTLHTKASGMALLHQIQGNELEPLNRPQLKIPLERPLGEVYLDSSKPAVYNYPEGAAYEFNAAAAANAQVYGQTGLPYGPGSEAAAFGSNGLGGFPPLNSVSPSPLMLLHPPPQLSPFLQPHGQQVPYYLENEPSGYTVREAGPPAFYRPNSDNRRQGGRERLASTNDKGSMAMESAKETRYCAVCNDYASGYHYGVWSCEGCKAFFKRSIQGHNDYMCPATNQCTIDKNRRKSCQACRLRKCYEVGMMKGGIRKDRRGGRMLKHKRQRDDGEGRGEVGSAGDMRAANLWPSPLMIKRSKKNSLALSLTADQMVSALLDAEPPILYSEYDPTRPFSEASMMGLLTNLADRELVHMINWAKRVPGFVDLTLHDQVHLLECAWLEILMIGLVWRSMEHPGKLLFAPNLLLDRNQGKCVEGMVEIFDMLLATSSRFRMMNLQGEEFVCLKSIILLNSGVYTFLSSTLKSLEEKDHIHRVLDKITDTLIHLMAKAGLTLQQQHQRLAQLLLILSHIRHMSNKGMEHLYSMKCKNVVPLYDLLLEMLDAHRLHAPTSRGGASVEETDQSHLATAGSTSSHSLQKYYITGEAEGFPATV
Aromatase (Homo sapiens), sequence (P11511 whole entry, looked up): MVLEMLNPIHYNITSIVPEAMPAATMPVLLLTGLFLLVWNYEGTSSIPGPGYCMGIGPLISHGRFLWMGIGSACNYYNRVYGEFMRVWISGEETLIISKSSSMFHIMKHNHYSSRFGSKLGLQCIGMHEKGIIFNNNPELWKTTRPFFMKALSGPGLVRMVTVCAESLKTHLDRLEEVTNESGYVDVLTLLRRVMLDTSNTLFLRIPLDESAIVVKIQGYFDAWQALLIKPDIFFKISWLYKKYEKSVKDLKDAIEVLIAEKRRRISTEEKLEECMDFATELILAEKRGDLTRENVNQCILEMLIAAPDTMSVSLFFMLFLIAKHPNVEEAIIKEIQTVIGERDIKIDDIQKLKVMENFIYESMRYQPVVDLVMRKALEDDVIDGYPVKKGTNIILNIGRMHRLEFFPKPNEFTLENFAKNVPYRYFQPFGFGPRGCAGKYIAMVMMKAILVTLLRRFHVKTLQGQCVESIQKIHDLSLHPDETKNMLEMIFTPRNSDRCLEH
Androgen receptor (Homo sapiens), sequence (P10275 whole entry, looked up): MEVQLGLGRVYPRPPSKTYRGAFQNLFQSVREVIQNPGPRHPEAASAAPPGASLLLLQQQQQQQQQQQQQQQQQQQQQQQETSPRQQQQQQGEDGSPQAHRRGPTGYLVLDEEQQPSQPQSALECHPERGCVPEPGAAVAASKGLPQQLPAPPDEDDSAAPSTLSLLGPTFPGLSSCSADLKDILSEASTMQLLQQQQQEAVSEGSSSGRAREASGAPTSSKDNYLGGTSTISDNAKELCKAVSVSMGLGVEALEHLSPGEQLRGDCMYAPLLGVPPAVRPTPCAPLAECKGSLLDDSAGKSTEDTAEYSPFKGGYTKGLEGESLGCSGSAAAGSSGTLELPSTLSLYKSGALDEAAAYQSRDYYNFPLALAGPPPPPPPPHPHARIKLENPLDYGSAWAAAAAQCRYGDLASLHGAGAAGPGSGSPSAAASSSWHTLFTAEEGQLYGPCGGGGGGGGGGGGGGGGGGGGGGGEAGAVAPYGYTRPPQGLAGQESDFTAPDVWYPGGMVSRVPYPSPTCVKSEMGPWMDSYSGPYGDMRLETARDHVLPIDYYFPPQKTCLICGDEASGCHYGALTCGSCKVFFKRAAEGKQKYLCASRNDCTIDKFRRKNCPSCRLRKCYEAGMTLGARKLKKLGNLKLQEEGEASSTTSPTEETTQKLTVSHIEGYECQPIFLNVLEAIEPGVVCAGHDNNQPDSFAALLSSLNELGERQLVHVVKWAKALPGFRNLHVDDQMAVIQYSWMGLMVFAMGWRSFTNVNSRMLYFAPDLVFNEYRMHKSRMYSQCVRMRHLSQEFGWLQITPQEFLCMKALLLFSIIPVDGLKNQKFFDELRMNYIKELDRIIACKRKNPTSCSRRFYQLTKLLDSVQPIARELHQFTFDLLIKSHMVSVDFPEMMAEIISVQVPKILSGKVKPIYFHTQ

SMILES	Potency [1]	Potency [2]	Potency [3]	Potency [4]	Potency [5]	Potency [6]	Potency [7]	Potency [8]	Potency [9]	Potency (Aromatase (Homo sapiens))	Potency [10]	Potency [11]	activation ([12]; at 32.5 µM (top of the series))	Potency [13]	Potency [14]	Potency [15]	activation ([12]; at 70.3 µM (top of the series))	Potency [16]	activation ([12]; at 95 µM (top of the series))	Potency [12]
CC(C)c1ccc2c(c1)CC[C@H]1[C@](C)(CN)CCC[C@]21C	38.9 µM (active)	5.45 µM (active)	6.11 µM (active)	5.45 µM (active)	21.9 µM (active)	24.3 µM (active)	10.9 µM (active)	12.2 µM (active)	49 µM (active)	19.3 µM (active)										
Cc1cccc(CN2CCN(C(c3ccccc3)c3ccc(Cl)cc3)CC2)c1 (stereo not given)	inactive	9.02 µM (active)	5.07 µM (active)	9.02 µM (active)	inactive	inactive	12.7 µM (active)		inactive	inactive	inactive	inactive	-3.05% (inactive)	inactive	inactive					
CC(=O)OCC(C)OC(C)=O (stereo not given)	inactive	inactive	inactive	inactive	inactive	inactive	inactive	inactive	inactive	inactive	inactive	inactive		inactive	inactive	inactive	5.73% (inactive)			
C=CC(=O)OCCn1c(=O)n(CCOC(=O)C=C)c(=O)n(CCOC(=O)C=C)c1=O	inactive	2.73 µM (active)	2.43 µM (active)	2.43 µM (active)	15.5 µM (active)	30.6 µM (active)	5.45 µM (active)	4.86 µM (active)		13.7 µM (active)					54.5 µM (active)	inactive				
CCCCCCCCCCCC[N+](C)(C)CCCCCCCCCCCC	24.5 µM (active)	4.33 µM (active)	3.86 µM (active)	4.33 µM (active)	19.5 µM (active)	27.3 µM (active)	24.3 µM (active)	17.2 µM (active)	24.5 µM (active)	17.2 µM (active)	inactive				68.6 µM (active)	inactive				
c1ccc(CSCc2ccccc2)cc1	inactive	inactive	inactive	inactive	inactive	inactive	inactive	inactive	inactive	inactive					inactive	inactive				
CCc1cc(SCc2sc(-c3ccc(C(F)(F)F)cc3)nc2CN2CCN(c3ccc(OC)cc3)CC2)ccc1OCC(=O)O	49 µM (active)	43.3 µM (active)	61.1 µM (active)	30.6 µM (active)	5.49 µM (active)	inactive	24.3 µM (active)	12.2 µM (active)		54.5 µM (active)					inactive					
Cc1ccc(-n2nc(C(C)(C)C)cc2NC(=O)Nc2ccc(OCCN3CCOCC3)c3ccccc23)cc1	inactive	18.8 µM (active)	26.6 µM (active)	26.6 µM (active)	inactive	inactive	inactive		inactive	inactive	13.4 µM [inconclusive] (active)	inactive		inactive	inactive	inactive				
CCCCCCCCCCCCCCCS(=O)(=O)Oc1ccccc1	inactive	inactive	inactive	inactive	inactive	inactive	inactive	inactive	inactive	inactive	inactive	inactive		inactive	inactive	inactive	-9.91% (inactive)			
C1CCCC1	inactive	inactive	inactive	inactive	inactive	inactive	inactive	inactive	inactive	inactive					inactive	inactive				
CC(C)CCCCCCCCCCCCCCC(=O)O	inactive	inactive	inactive	inactive	inactive	inactive	inactive		inactive	inactive					inactive	inactive				
CC(C)(C)c1ccc(C(=O)O)cc1	inactive	inactive	inactive	inactive	inactive	inactive	inactive	inactive	inactive	inactive					inactive	inactive				
CC(C)(C)CC(C)(C)c1ccc(OCCOCC[N+](C)(C)Cc2ccccc2)cc1	19.5 µM (active)	668 nM (active) and 1.53 µM (active)	841 nM (active) and 968 nM (active)	1.06 µM (active) and 1.93 µM (active)	21.3 µM (active) and 7.75 µM (active)	24.8 µM (active) and 38.5 µM (active)	16.8 µM (active) and 13.7 µM (active)	16.8 µM (active) and 13.7 µM (active)	19 µM (active) and 19.5 µM (active)	23.7 µM (active) and 12.2 µM (active)		inactive			inactive and 61.1 µM (active)					
OC1(c2ccc(Cl)c(C(F)(F)F)c2)CCN(CCCC(c2ccc(F)cc2)c2ccc(F)cc2)CC1	15.1 µM (active)	4.22 µM (active)	7.5 µM (active)	5.96 µM (active)	19 µM (active)	inactive	5.96 µM (active)	5.96 µM (active)	26.8 µM (active)	7.5 µM (active)					inactive					
Cc1cccc(S(=O)(=O)O)c1C	inactive	inactive	inactive	inactive	inactive	inactive	inactive	inactive	inactive	inactive	inactive	inactive		inactive	inactive	inactive	-6.85% (inactive)			
CNC(=O)c1ccccc1	inactive	inactive	inactive	inactive	inactive	inactive	inactive	inactive	inactive	inactive	inactive	inactive		inactive	inactive	inactive	-14.7% (inactive)			
CCN1/C(=C/C=C/c2sc3ccccc3[n+]2CC)Sc2ccccc21	21.3 µM (active)	0.0266 µM (active)	0.0298 µM (active)	0.0266 µM (active)	3.01 µM (active)	0.75 µM (active)	1.68 µM (active)	0.841 µM (active)	10.7 µM (active)	1.5 µM (active)				2.98 µM (active)	9.44 µM (active)					
CCOC(=O)O[C@]1(C(=O)OCCl)CC[C@H]2[C@@H]3CCC4=CC(=O)C=C[C@]4(C)[C@H]3[C@@H](O)C[C@@]21C	inactive	inactive	inactive	inactive	inactive	inactive	inactive	inactive	inactive	inactive					inactive	inactive				
CCCCCCCCCCCC(=O)NCCCN(C)C	30.9 µM (active)	6.11 µM (active)	10.9 µM (active)	6.86 µM (active)	43.6 µM (active)		17.2 µM (active)	17.2 µM (active)	49 µM (active)	43.3 µM (active)					61.1 µM (active)			inactive		
Clc1ccccc1C(c1ccccc1)(c1ccccc1)n1ccnc1	inactive	5.07 µM (active) and 5.45 µM (active)	10.1 µM (active) and 15.4 µM (active)	8.04 µM (active) and 3.44 µM (active)	54.9 µM (active)	inactive	8.04 µM (active) and 21.7 µM (active)	3.59 µM (active) and 3.86 µM (active)	inactive and 54.9 µM (active)	4.52 µM (active) and 6.86 µM (active)	6.44 µM [inconclusive] (active) and 15.5 µM [inconclusive] (active)	inactive	-14.7% (inactive)		inactive	inactive				
CO[Si](CCCNc1ccccc1)(OC)OC	inactive	12.2 µM (active)	15.4 µM (active)	8.63 µM (active)	inactive	inactive	inactive	inactive	inactive	inactive					inactive	inactive				
CCC(N)(CO)CO	inactive	inactive	inactive	inactive	inactive	inactive	inactive	inactive	inactive	inactive	inactive	inactive		inactive	inactive	inactive			-5.95% (inactive)	
O=C(O)c1cc(O)c2c(c1)C(=O)c1cccc(O)c1C2=O	inactive	inactive	inactive	inactive	inactive	inactive	inactive	inactive	inactive	inactive	inactive	inactive		inactive		inactive				39.7 µM (active)
COc1cccc(N)c1	inactive	inactive	inactive	inactive	inactive	inactive	inactive		inactive						inactive	inactive				
Oc1cccc2cc3cccc(O)c3c(O)c12	inactive	inactive	inactive	inactive	inactive	inactive	inactive	inactive	inactive	inactive						inactive				
Cn1cc(C(=O)[C@@H]2CCc3nc[nH]c3C2)c2ccccc21	inactive	inactive	inactive	inactive	inactive	inactive	inactive	inactive	inactive	inactive	inactive	inactive		inactive	inactive	inactive	5.8% (inactive)			
O=c1cc(-c2ccc(O)cc2)oc2cc(O)cc(O)c12	49 µM (active)	27.3 µM (active)	69.5 µM (active) and 27.3 µM (active)	31 µM (active) and 13.7 µM (active)	inactive	inactive	55.2 µM (active)	61.9 µM (active) and 30.6 µM (active)								inactive				
